# IDE exosite FP: exo-site inhibitors of human insulin-degrading enzyme. z-score at 20 µM. purified IDE, FL-6b probe fluorescence polarization; active compounds read low. AID 1259349. P14735. actives 6.3% (n = 17,000);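 active = z-score of -3 or lower, meaning strong loss of probe binding signal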;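 note: His-tagged human IDE residues 42-1019 made in E. coli with 30 nM FL-6b probe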
# Target sequence (P14735 42-1019 limits assumed): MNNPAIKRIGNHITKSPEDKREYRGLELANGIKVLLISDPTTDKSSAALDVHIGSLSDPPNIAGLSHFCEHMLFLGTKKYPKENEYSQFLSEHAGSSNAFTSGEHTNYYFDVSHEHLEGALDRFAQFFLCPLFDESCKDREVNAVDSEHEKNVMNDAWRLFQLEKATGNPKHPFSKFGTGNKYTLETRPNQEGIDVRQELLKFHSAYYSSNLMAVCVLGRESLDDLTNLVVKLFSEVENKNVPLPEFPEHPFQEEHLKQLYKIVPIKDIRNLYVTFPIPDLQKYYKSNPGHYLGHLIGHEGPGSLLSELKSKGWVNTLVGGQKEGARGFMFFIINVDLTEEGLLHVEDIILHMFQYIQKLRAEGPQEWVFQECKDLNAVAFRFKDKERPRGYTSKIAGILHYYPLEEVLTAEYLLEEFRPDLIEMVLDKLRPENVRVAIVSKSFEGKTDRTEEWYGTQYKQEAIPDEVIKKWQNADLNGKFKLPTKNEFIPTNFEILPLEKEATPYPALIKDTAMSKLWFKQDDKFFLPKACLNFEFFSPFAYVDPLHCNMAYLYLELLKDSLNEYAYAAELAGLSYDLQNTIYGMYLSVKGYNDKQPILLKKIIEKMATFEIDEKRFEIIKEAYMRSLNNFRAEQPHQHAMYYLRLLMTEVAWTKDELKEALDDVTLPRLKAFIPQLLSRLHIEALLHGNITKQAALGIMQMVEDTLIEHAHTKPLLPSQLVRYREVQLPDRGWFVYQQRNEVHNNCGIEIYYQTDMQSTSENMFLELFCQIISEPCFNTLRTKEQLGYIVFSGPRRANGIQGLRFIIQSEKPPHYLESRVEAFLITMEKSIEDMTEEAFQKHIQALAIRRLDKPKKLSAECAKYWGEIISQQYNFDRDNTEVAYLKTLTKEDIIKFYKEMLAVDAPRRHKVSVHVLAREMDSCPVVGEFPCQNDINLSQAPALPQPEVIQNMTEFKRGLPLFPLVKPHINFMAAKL
# Starred values were filed as active, the others as inactive. This is one part of a sample in which hits are shown more often than they occur.
SMILES,IDE exosite FP
CCC(=O)Nc1ccc2c(c1)C(=O)N(C)C[C@H](OC)[C@@H](C)CN(C(=O)Cc1cccnc1)[C@@H](C)CO2,2.7
CC(=O)N1[C@H](CN(C(=O)c2ccc(F)cc2)C(C)C)[C@H](c2ccccc2)[C@@H]1CO,1.5
COc1cccc(-c2ccc([C@@H]3[C@@H](CO)N4C(=O)CN(C(=O)C5CCOCC5)C[C@@H]34)cc2)c1,-5.8*
O=C(c1ccncc1)N1CCCCN2[C@@H](CO)[C@H](c3ccc(C#Cc4ccccn4)cc3)[C@@H]2C1,-1.1
CC(=O)N1CCCCN2[C@@H](CO)[C@@H](c3ccc(Br)cc3)[C@@H]2C1,0.89
C[C@H](O)C#Cc1ccc([C@@H]2[C@@H](CO)N3CCCCN(CC4CCOCC4)C[C@H]23)cc1,3.5
OC[C@@H]1[C@@H](c2ccc(/C=C/c3ccccc3)cc2)[C@H]2CN(Cc3cccnc3)CCCCN12,-5.2*
O=C(c1ccncc1)N1CC(=O)N2[C@H](C1)[C@H](c1ccc(/C=C/c3ccccc3)cc1)[C@@H]2CO,-0.3
CCC(=O)N1CCCCN2[C@H](CO)[C@@H](c3ccc(C#Cc4ccccc4F)cc3)[C@@H]2C1,-5.8*
COc1ccc(-c2ccc([C@H]3[C@@H](CO)N4CCCCN(C(=O)NC(C)C)C[C@H]34)cc2)cc1,-1.7
O=C(Cc1ccccc1)N1CC(=O)N2[C@H](CO)[C@@H](c3ccc(C#Cc4ccccc4)cc3)[C@H]2C1,-1.8
O=C(NC[C@H]1N[C@H](CO)[C@H]1c1ccccc1)C1CC1,0.17
CCCNC(=O)C[C@@H]1CC[C@H]2[C@@H](COc3ccc(NC(=O)CC)cc3C(=O)N2C)O1,0.21
CO[C@@H]1CN(C)C(=O)c2ccc(NC(=O)NC3CCCCC3)cc2OC[C@@H](C)N(CCc2ccccc2)C[C@H]1C,0.87
COc1ccc2c3c(n(C)c2c1)[C@H](CO)N(C(=O)Nc1ccc(F)cc1)CC31CCN(C(=O)c2ccc3c(c2)OCO3)CC1,-0.32
CO[C@@H]1CN(C)C(=O)c2cc(NC(=O)C3CCCCC3)ccc2OC[C@@H](C)N(C(=O)c2ccccc2)C[C@@H]1C,0.019
CCCC#Cc1ccc([C@@H]2[C@H]3CN(C(=O)CN4CCOCC4)CC(=O)N3[C@H]2CO)cc1,4.2
N#C[C@H]1[C@@H](c2ccc(-c3cccnc3)cc2)[C@@H](CO)N1C(=O)C1CCOCC1,-3*
COc1ccc(CN2CC3(CCN(C(=O)Cc4ccncc4)CC3)c3c([nH]c4cc(OC)ccc34)[C@@H]2CO)cc1,-3.1*
Cc1cccc(S(=O)(=O)N2C[C@@H]3N[C@H](C2)C3c2ccc(-c3ccccc3F)cc2)c1 (stereo not given in full),2.5
COCC(=O)N1CCCCN2[C@@H](CO)[C@H](c3ccc(-c4cccc(C)c4)cc3)[C@@H]2C1,-3.1*
COc1ccc(NC(=O)N2CC(=O)N3[C@H](CO)[C@H](c4ccc(C5=CCCC5)cc4)[C@H]3C2)cc1,0.74
COc1ccc(-c2ccc([C@H]3[C@H](CO)N4C(=O)CN(C(=O)c5cccnc5)C[C@@H]34)cc2)cc1,-1.8
N#C[C@@H]1[C@H](c2ccccc2-c2cccc(F)c2)[C@@H](CO)N1C(=O)NC1CCCCC1,-0.79
O=C(NC[C@@H]1N[C@@H](CO)[C@H]1c1ccccc1)C1CCCC1,2.3
SMILES,IDE exosite FP
COCC#Cc1ccc([C@H]2[C@H]3CN(Cc4cncnc4)CCCCN3[C@H]2CO)cc1,1.3
CO[C@H](CN(C)C(=O)c1cnccn1)[C@H](C)CN([C@@H](C)CO)S(=O)(=O)c1ccccc1,0.57
COc1ccc2c3c(n(C)c2c1)[C@@H](CO)N(C(=O)c1ccc(F)cc1)CC31CN(CC2CCOCC2)C1,-1.1
OC[C@@H]1[C@@H](c2ccc(-c3ccc(F)cc3)cc2)[C@H]2CN(Cc3ccncc3)CCCCN12,5.3
Cc1cccc(-c2ccc([C@@H]3[C@@H](CO)N4CCCCN(Cc5ccncc5)C[C@H]34)cc2)c1,-5*
COc1ccc(-c2ccc([C@@H]3[C@H]4CN(C(=O)Cc5ccccn5)CC(=O)N4[C@H]3CO)cc2)cc1,-0.28
COC(=O)c1ccc(CN2CC(=O)N3[C@@H](CO)[C@H](c4ccc(-c5ccccc5)cc4)[C@@H]3C2)cc1,1.7
COc1ccc([C@H]2C/C=C\C[C@@H](c3ccc4c(c3)OCO4)NC(=O)[C@@H](c3ccccc3)CC(=O)N2)c(OC)c1,-0.25
O=C(Cc1ccccn1)N1CC(=O)N2[C@H](C1)[C@H](c1ccc(C#CC3CC3)cc1)[C@@H]2CO,0.55
C[C@H](CO)N1C[C@H](C)[C@@H](CN(C)S(=O)(=O)c2ccccc2F)Oc2ncc(/C=C/c3ccccc3)cc2C1=O,0.42
Cc1ccccc1-c1ccc([C@@H]2[C@H]3CN(C(=O)c4cccnc4)CCCCN3[C@H]2CO)cc1,-7.3*
O=C(Cc1ccccc1)N1CC(=O)N2[C@H](C1)[C@@H](c1ccc(-c3ccccc3)cc1)[C@@H]2CO,-2.1
CC(=O)N1CCCCN2[C@@H](CO)[C@@H](c3ccc(C#Cc4ccccc4F)cc3)[C@@H]2C1,-2.9
CC(=O)N1CCCCN2[C@H](CO)[C@H](c3ccc(-c4ccc(C)cc4)cc3)[C@H]2C1,-1.8
CCN1CC(=O)N2[C@@H](CO)[C@H](c3ccc(Br)cc3)[C@@H]2C1,-0.18
O=C(c1cccc(F)c1)N1CCCCN2[C@H](CO)[C@H](c3ccc(/C=C/c4ccccc4)cc3)[C@@H]2C1,-1.4
CC(C)NC(=O)N1CCCCN2[C@@H](CO)[C@H](c3ccc(C#CC4CC4)cc3)[C@@H]2C1,2.6
COc1cccc(-c2ccc(C3[C@H]4CNC[C@@H]3N4C(=O)Nc3cc(F)ccc3F)cc2)c1 (stereo not given in full),3.7
O=S(=O)(Cc1ccccc1)N1[C@H](CO)[C@@H](c2ccccc2)C12CN(CCC(F)(F)F)C2,1.1
COc1cccc(C#Cc2ccc3c(c2)[C@H]2[C@H](CCN2C(=O)Cc2ccccc2)[C@@H](CO)N3C)c1,2.6
OC[C@H]1[C@@H](c2ccc(-c3ccc(F)cc3)cc2)[C@H]2CN(Cc3cccnc3)CCCCN21,3.4
COCC#Cc1ccc([C@@H]2[C@H](CO)N3C(=O)CN(C(=O)Nc4ccccc4F)C[C@@H]23)cc1,-0.53
CC=Cc1ccc2n(c1=O)C[C@@H]1[C@@H](CO)[C@H](C(=O)N[C@@H](C)c3ccccc3)[C@H]2N1Cc1cncnc1 (mixture of isomers),0.11
C[C@H]1COCn2nncc2CC[C@@H](Cc2ccc(-c3ccccc3)cc2)C(=O)N1,0.24
CC(C)CC#Cc1ccc([C@@H]2[C@H](CO)N3C(=O)CN(C(=O)NC4CCCCC4)C[C@@H]23)cc1,1.4
SMILES,IDE exosite FP
CO[C@H](CN(C)Cc1ccc2c(c1)OCO2)[C@@H](C)CN(C(=O)c1ccccc1)[C@@H](C)CO,0.96
CCC(=O)N1CCCCN2[C@H](C1)[C@H](c1ccc(/C=C/c3ccccc3)cc1)[C@@H]2CO,-10*
Cc1ccccc1-c1ccc([C@@H]2[C@@H](CO)N3C(=O)CN(C(=O)Cc4ccccn4)C[C@@H]23)cc1,-20*
CCC(=O)NC[C@@H]1[C@@H](c2ccc(C3=CCCC3)cc2)[C@@H](CO)N1CC1CC1,1.3
O=C(N[C@@H]1CC[C@H](CC(=O)N2CCOCC2)O[C@@H]1CO)c1cccc(F)c1,1.1
CC(=O)N1CCCCN2[C@@H](CO)[C@H](c3ccc(-c4ccc(C)cc4)cc3)[C@@H]2C1,-0.57

# Assay outcomes (PubChem)
